Source: PubChem
JMJD2A Tudor – qHTS Assay for Inhibitors of JMJD2A-Tudor Domain. AlphaScreen JMJD2A-Tudor / H3K4me3 peptide binding. Potency, µM (top dose mostly 114 µM), for inactives: at the highest dose activity change, negative = inhibition, hits mostly inhibitors. 4.4% of 390,000 active. AID 504339, 2011; further: potency means the concentration at half of the fitted maximal effect; on the % scale 0 is the no-effect control and ±100 the full control effect; nearly all actives have a fitted effect of over 50% in size
PLK1 PBD block – qHTS for Inhibitors of PLK1-PDB (polo-like kinase 1 - polo-box domain): Primary Screen | Serine/threonine-protein kinase PLK1 (Homo sapiens), P53350 | Plk1 PBD binding of FITC phosphopeptide, fluorescence polarization | Potency, µM, for inactives: max response, negative = inhibition, usual class: inhibitors | 2.8% of 360,000 active | AID 720504, 2013; further: potency means the concentration at half of the fitted maximal effect; series mostly up to about 57 µM; on the % scale 0 is the no-effect control and ±100 the full control effect; nearly all actives have a fitted effect of over 65% in size
HP1b binding inh – HTS for Inhibitors of HP1-beta Chromodomain Interactions with Methylated Histone Tails; Chromobox protein homolog 1 (Homo sapiens), P83916; AlphaScreen HP1-beta / biotin-H3K9me3 peptide binding; Potency, µM (doses to about 114 µM), without a hit: at the top dose activity change, negative = inhibition, actives largely listed as inhibitors; 0.56% of 390,000 active; AID 540317, 2011; further: potency means the concentration at half of the fitted maximal effect; nearly all actives have a fitted effect of over 70% in size
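Compound inhibition of the preformed complex between 50 nM HP1-beta and 50 nM biotinylated H3K9me3 peptide was read by AlphaScreen. Buffer was PBS pH 7.4 with 0.01% Tween-20. Incubations ran 30 min at room temperature, with 10 ug/mL donor/acceptor beads.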
PI5P4Ka inh – qHTS for Inhibitors of phosphatidylinositol 5-phosphate 4-kinase (PI5P4K); 1.2% of 330,000 active; PI5P4Kalpha enzyme, ADP-Glo luminescence, 60 min; hits give low values; max response, %; AID 652105, 2013; active means max response of -50% or lower; inconclusive means between -30% and -50%; inactive means -30% or higher; further: value at the top dose of about 77 µM; on the % scale 0 is the no-effect control and ±100 the full control effect
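ADP-Glo luminescence end-point read after a 60 min room-temperature kinase reaction of PI5P4Kalpha plus substrate, initiated with ATP at 5 microM final. Buffer: 0.038 M HEPES pH 7.4, EGTA, 0.1% CHAPS, 5% DMSO.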
G9a inh – qHTS Assay for Inhibitors of Histone Lysine Methyltransferase G9a | G9a H3K9 monomethylation, AlphaScreen, 2 h | 8.8% of 350,000 active | Potency, µM (doses to about 102 µM), for the others: top-dose activity, negative = inhibition, actives largely listed as inhibitors; further: potency means the concentration at half of the fitted maximal effect; on the % scale 0 is the no-effect control and ±100 the full control effect; nearly all actives have a fitted effect of over 75% in size
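G9a (20 nM) was preincubated 15 min with compound, then reacted 2 h at room temperature with 500 nM biotin-H3K9 peptide and 20 µM SAM. Monomethyl-H3K9 detected by AlphaScreen using anti-H3K9me1 antibody.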
BAZ2B inh – qHTS Assay for Inhibitors of BAZ2B | AlphaScreen BAZ2B-H3K14Ac peptide displacement | Potency, µM (titrated, usually from 114 µM), for the others: top-dose activity change, negative = inhibition, actives largely listed as inhibitors | 4.4% of 360,000 active; further: potency means the concentration at half of the fitted maximal effect; on the % scale 0 is the no-effect control and ±100 the full control effect; nearly all actives have a fitted effect of over 60% in size
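Multi-concentration screen (max 110 uM) measuring displacement of acetylated histone H3 peptide from BAZ2B by AlphaScreen, using 50 nM protein, 50 nM peptide and 10 ug/mL streptavidin donor plus Ni-chelate acceptor beads.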
* hit, by the source's call; ? = inconclusive; . = no result given; ! = repeats disagree; [ ] = remark or other dose. Most compounds without a hit are left out; they make up all but 12% or so of the library. Unless noted, the call rests on the fitted dose curve; in most records, active means well fitted curve in the direction sought with a large enough effect; inconclusive means small, poorly fitted or top-dose-only effect, or another doubt; inactive means no such curve, though single readings can be large; an effect the other way counts as inactive or inconclusive.

SMILES	JMJD2A Tudor	PLK1 PBD block	HP1b binding inh	PI5P4Ka inh	G9a inh	BAZ2B inh
COc1ccc(/C(O)=C2/C(=O)C(=O)N(CCCN(C)C)C2c2ccccc2)cc1Cl (configuration not stated)	.	.	.	.	?	3%
CO/N=C/C(=N\Nc1ccc(C)cc1)C(=O)c1ccc(OC)cc1	-27%	-3%	13%	32	-42%	-30%
O=C(/C=C/c1cccs1)NC1CCS(=O)(=O)C1 (configuration not stated)	?	27µM*	?	-2	-5%	-2%
Cc1ccccc1NC(=O)Cn1c(O)c(N=NC(=O)c2ccccc2O)c2ccccc21	-32%	-8%	16%	-19	?	63µM*
COc1ccc(NC(=O)c2ccco2)cc1NC(=O)COc1ccc(Cl)c(C)c1	-2%	.	32%	.	12%[59 µM]	3%
COCCCN1C(=O)C(CC(=O)NCC2CCCCC2)CC(C(=O)N(C(C)C)C(C)C)=C1C (configuration not stated)	.	-3%	.	1	.	.
O=C(Nc1cccc(Br)c1)c1ccc2c(c1)SC1=NS(=O)(=O)CCN12	-8%	-25%	36%	3	18%[59 µM]	-4%
COc1ccc(N2CCN(CC(=O)c3c[nH]c4ccccc34)CC2)cc1	-7%	-7%	4%	4	5%	9%
COc1ccc(Br)cc1C1CC(=O)N2CN(Cc3ccccc3)CSC2=C1C#N (configuration not stated)	?	?	-14%	?	1.4µM*	-36%
C=CCOc1ccc(C2=NOC(C(=O)Nc3ccc4c(c3)OCCO4)C2)cc1 (configuration not stated)	-24%	-7%	34%	1	-34%[2.33 µM]	-8%
COc1ccc(CN2CCCC(C(=O)N3CCCCC3)C2)cc1OC (configuration not stated)	20µM*	-4%	9%	-1	2.8µM*	71µM*
COc1ccc(NC(=O)c2c(NCc3cccs3)sc3c2CCCCC3)cc1	50µM*	.	-5%	.	7.9µM*	40µM*
CCC(=O)N1N=C(c2ccc(C)cc2)CC1c1ccco1 (configuration not stated)	-11%	1%	21%	-3	45µM*	-25%
Clc1ccc(SCNc2ccccc2Cl)cc1	73%	9.5µM*	106%	8	31%	47%
COc1ccc2c3c(cccc13)C(=O)CC2	16%	9.5µM*	45%	-14	19%[0.501 µM]	16%
Nc1nc(CSCCO)nc(Nc2ccccc2)n1	4%[11.4 µM]	27µM*	-23%	-9	4%[59 µM]	-1%
COc1ccc(CNC(=O)CN2C(=O)C(c3ccccc3)Oc3cccnc32)cc1 (configuration not stated)	-18%	-2%	9%	0	-8%	-4%
COc1ccc(Cl)cc1NC(=O)Cc1coc2c(C)c(C)ccc12	0%	.	-8%	.	-28%[59 µM]	-28%
O=C(O)CCN1C(=O)c2ccccc2C1=O	-10%	4%	31%	0	3%[12.7 µM]	-1%
O=C(O)c1cc(=O)c2ccccc2[nH]1	?	-1%	13%	-16	10µM*!	?
Cc1c(NC(=O)CSc2ccc(Cl)cc2)c(=O)n(-c2ccccc2)n1C	-21%	-7%	43%	-2	?	26%
O=C1N=C(N2CCCC2C(=O)O)S/C1=C\c1ccco1 (configuration not stated)	?	3.4µM*	?	?	25µM*	79µM*
CCCCNC(=O)CCC1N=C2c3ccccc3N=C(SCC(=O)NCCc3ccc(OC)c(OC)c3)N2C1=O (configuration not stated)	-27%	.	-7%	.	5%[59 µM]	-3%
CCCCN(C=O)c1c(CC)nc2c(OCC3CCCCC3)cccn12	.	-5%	.	-11	.	.
O=C(CCl)Nc1sccc1C(=O)c1ccccc1	-20%	-20%	7%	-2	.	.
SMILES	JMJD2A Tudor	PLK1 PBD block	HP1b binding inh	PI5P4Ka inh	G9a inh	BAZ2B inh
CCN(CC)CCN1c2ccccc2Sc2ccccc21	2.8µM*	-4%	45µM*	-4	?	71µM*
Cc1ccc(-c2cc(-c3n[nH]c(=S)o3)c3ccccc3n2)cc1	?	27µM*	30%	-26	?	?
COc1cc(C)ccc1OCCOc1cc(C)ccc1Cl	-27%[11.4 µM]	24µM*	31%	1	?	?
CCN(CC)c1ccc(/C=N/Nc2nc3ccccc3[nH]2)c(O)c1	50µM*	-14%	-16%	?	?	40µM*
CC(=O)Nc1ccc(S(=O)(=O)NCc2cccn2Cc2cccc(C)c2)cc1	?	.	-4%	.	8%[12.7 µM]	-32%
CC1CCN(CCCCOc2ccc(F)cc2)CC1	3.2µM*	4%	?	5	?	?
CCN(CC)S(=O)(=O)c1ccc(Cl)nc1	12%	2%	29%	-1	-32%	.
CN1/C(=C\C(=O)COC(=O)CNC(=O)c2ccccc2F)C(C)(C)c2ccccc21	-6%	-8%	15%	1	-1%[59 µM]	-6%
COc1cccc(OCCCn2c(-c3ccc(Cl)cc3)nc3ccccc3c2=O)c1	53%	.	111%	.	53%[59 µM]	71%
CCOc1cnn(-c2cc(Oc3ccc(C)cc3)ncn2)c(=O)c1Cl	-2%	-1%	31%	-3	4%	-3%
O=C(NC(=S)Nc1ncc(Br)cc1Br)c1cncc(Br)c1	50µM*	-24%	21%	.	2%[59 µM]	-2%
COc1ccc(OC)c(-c2csc(NC(=O)CN3C(=O)C4CCCCC4C3=O)n2)c1 (configuration not stated)	?	-7%	?	4	50µM*	?
CCSc1ccccc1C(=O)NCc1cccnc1	-16%	-9%	21%	1	8.9µM*	-12%
CCc1ccc(N2Cc3ccccc3C2)cc1	-32%	?	27%	-4	10µM*	?
COc1ccc(CN2C(=O)c3ccccc3C2C(=O)NC2CCC(C)CC2)c(OC)c1 (configuration not stated)	-11%[11.4 µM]	24µM*	16%	0	-6%[59 µM]	-16%
O=C1c2ccccc2C(=O)N1c1cnc2ccccc2c1	-10%	.	.	.	.	.
Cc1ccc(C)c(C(=O)CCC(=O)NNC(=O)c2cccs2)c1	-4%	3%	41%	-5	.	.
CC(=O)Nc1sc(C)c(C)c1C(=O)OCC(=O)NC(C)c1ccccc1 (configuration not stated)	-19%	-8%	5%	0	?	9%
Cc1ccc(S(=O)(=O)N2[C@@H](c3ccc(Cl)cc3)C(C(=O)O)=C[C@H]2C(C)(C)C)cc1	14%	?	55%	6	.	.
